{"source": "ChEMBL document CHEMBL1157539", "about": "“Thousands of chemical starting points for antimalarial lead identification” (Nature, 2010)", "data": [{"tested_on": "Plasmodium falciparum", "experiment": "GSK_TCMDC: Inhibition of Plasmodium falciparum 3D7 in whole red blood cells, using parasite LDH activity as an index of growth. Test compounds present at 2uM", "format": "functional", "units": {"Inhibition": "%"}, "values": [{"compound": "COc1ccc(F)cc1-c1ccccc1CNC(=O)CN(C)S(=O)(=O)c1cc(C)cc(Cl)c1C", "Inhibition": 92}, {"compound": "CC(C)c1cccc(C(NC(=O)[C@H]2Cc3ccccc3CN2C(=O)c2cccc(N3CCOCC3)c2)C2CCCC2)c1", "note": "(stereo not given in full)", "Inhibition": 94}, {"compound": "Cn1nc(-c2cccc(CNCc3ccccc3)c2)c2cnc(NC3CCCC3)nc21", "Inhibition": 85}, {"compound": "Clc1cccc(Cl)c1CCNCC1CCN(CC2CCCCC2)CC1.O=C(O)C(F)(F)F", "Inhibition": 98}, {"compound": "CCOC(=O)CCCCCNC[C@H](O)c1ccccc1.Cl", "Inhibition": 98}, {"compound": "O=C(NC1CCCCC1)C(c1cccs1)N(CCc1ccccc1)C(=O)c1ccco1", "note": "(stereo not given)", "Inhibition": 92}, {"compound": "CC(=O)c1c(Cc2ccccc2Cl)c[nH]c1C", "Inhibition": 95}, {"compound": "C=Cc1ccc(-c2c(C)[nH]c(C)c(Br)c2=O)cc1", "Inhibition": 98}, {"compound": "O=C(O)C(F)(F)F.O=S(=O)(NCCN1CCCC1)c1ccc(-c2cccc(CNC3Cc4ccccc4C3)c2)cc1F", "Inhibition": 98}, {"compound": "CN1CCN(C(C(=O)NCc2cc(Cl)cc(Cl)c2)c2ccccc2-c2ccsc2)CC1", "note": "(stereo not given)", "Inhibition": 95}, {"compound": "COc1cc(CN2CCC(NC(=O)[C@H](Cc3ccccc3)NC(=O)Nc3ccc(Oc4ccccc4)cc3)C2)ccc1O", "note": "(stereo not given in full)", "Inhibition": 92}, {"compound": "COc1ccc(NC(=O)[C@H](CC(C)C)Nc2cc(C)nc(NCCc3cccs3)n2)cc1.O=C(O)C(F)(F)F", "Inhibition": 100}, {"compound": "N=C(N)Nc1nc(-c2cccc(NC(=O)NCC(c3ccccc3)c3ccccc3)c2)cs1", "Inhibition": 100}, {"compound": "CS(=O)(=O)CCNCc1cccc(-c2cc3c(Nc4ccc(OCc5cccc(F)c5)c(Cl)c4)ncnc3s2)c1.O=C(O)C(F)(F)F", "Inhibition": 100}, {"compound": "c1ccc(COc2ccccc2COc2ccccc2-c2ccc3cccnc3n2)cc1", "Inhibition": 87}, {"compound": "Cl.N=C(N)c1ccc(NN=Cc2ccc(Oc3ccc(C(=N)N)cc3)cc2)cc1", "Inhibition": 99}, {"compound": "CC(C)CNCc1cccc(-c2cccc(CN(CCCN3CCN(C)CC3)C(=O)Nc3ccccc3)c2)c1.O=C(O)C(F)(F)F", "Inhibition": 95}, {"compound": "Cc1ccc(-c2cc(C(=O)Nc3ccc(S(=O)(=O)N4CCCCC4)cc3)[nH]n2)c(O)c1", "Inhibition": 97}, {"compound": "Nc1nc(N)c2c(ccc3c2ccn3Cc2ccccn2)n1", "Inhibition": 90}, {"compound": "COc1ccc(-c2ccc(CNC(=O)c3cccc(C#N)c3)c(F)c2)cc1CN1CCCN(C)CC1.O=C(O)C(F)(F)F", "Inhibition": 99}, {"compound": "COc1cc2nccc(Nc3ccc(OCc4ccc(NC(C)=O)cc4)cc3)c2cc1OC.Cl", "Inhibition": 100}, {"compound": "Cc1cc(N2CCC(N(C)C)C2)nc(Nc2ccc(Cl)cc2)n1", "note": "(stereo not given)", "Inhibition": 99}, {"compound": "O=C(O)/C=C\\C(=O)O.c1ccc(COc2ccnc(NCCCOc3cccc(CN4CCCCC4)c3)c2)cc1", "Inhibition": 100}, {"compound": "CC1(C)N=C(N)N=C(N)N1c1cccc(C(F)(F)F)c1.Cl", "Inhibition": 95}, {"compound": "COc1ccc(C(=O)Nc2ccc3nc(N4CCCCC4)cc(C)c3c2)cc1[N+](=O)[O-]", "Inhibition": 96}, {"compound": "O=C(Nc1ccc(Cl)cc1)Nc1ccc2c(c1)N1CCN=C1S2", "Inhibition": 99}, {"compound": "Cc1cc(NC(=O)NCCN2CCC(NS(=O)(=O)c3ccccc3Cl)C2)c2ccccc2n1", "note": "(stereo not given)", "Inhibition": 97}, {"compound": "O=C(O)C[C@H](NC(=O)c1cc(-c2ccc3c(c2)OCO3)no1)C(=O)O.O=C(O)C[C@H](NC(=O)c1conc1-c1ccc2c(c1)OCO2)C(=O)O", "Inhibition": 98}, {"compound": "CCCCn1c(-c2ccco2)nc2c(c(=O)c3ccccc3n2C)c1=O", "Inhibition": 87}, {"compound": "N#Cc1ccccc1C(=O)N(Cc1cncn1Cc1cccc(F)c1)CC1CC1", "Inhibition": 100}, {"compound": "CCOC(=O)c1ccc(N2CCN(c3cc(C)ccc3C)CC2)c(NC(=O)Nc2ccc(Cl)c(Cl)c2)c1", "Inhibition": 100}, {"compound": "Cc1cccc2nc(-c3ccc(-c4ccc(NC(=O)NCc5cccc(F)c5)cc4)cc3)[nH]c12", "Inhibition": 97}, {"compound": "Cc1ncccc1C(=O)Nc1cccc(-c2cccc(-c3nc4cc(C(F)(F)F)ccc4[nH]3)c2)c1", "Inhibition": 96}, {"compound": "NC(=O)c1cc2nc(Nc3ccc(F)cc3)nc(Nc3ccc(S(N)(=O)=O)cc3)c2[nH]1.O=CO", "Inhibition": 100}, {"compound": "CNCCNCc1ccc(-c2ccc(-c3nc4cc(F)ccc4[nH]3)s2)cc1.O=C(O)C(F)(F)F", "Inhibition": 99}, {"compound": "CC(OC(=O)c1ccc(C(=O)NCC2CC2)cc1)C(C)(C)C", "note": "(stereo not given)", "Inhibition": 93}, {"compound": "CC(C)NCc1ccc(-c2cccc(NC(=O)c3ccc(Cl)cc3)c2)cc1.O=C(O)C(F)(F)F", "Inhibition": 100}, {"compound": "Cc1ccc2nc3c(cc(C(=O)NCc4ccccc4)c(=N)n3CCCn3ccnc3)c(=O)n2c1", "Inhibition": 93}, {"compound": "O=S(=O)(c1cc(Cl)c(Cl)cc1Cl)N1CCCCC(c2ccc(C(F)(F)F)cc2)=N1", "Inhibition": 98}, {"compound": "COc1ccccc1/C=C/C(=O)N(C)C1CCN(CCCCCNC(=O)/C=C/c2ccc(Cl)c(Cl)c2)CC1", "Inhibition": 83}]}]}
